LGR2 antag – inhibitors of bursicon-induced LGR2 CRE-luciferase signal, primary screen, cell-based, HEK293, CRE-luciferase reporter, bursicon stimulation; AID 720647, 2013; bursicon-stimulated, 4 h; Drosophila bursicon receptor LGR2 (rickets); 0.35% of 380,000 active; inhibition, % at 9.99 µM;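 active = drop in luminescence signal, shown as inhibition above about 50% in the replicate tests, limit read from the data, passing the limit was not always enough; inconclusive = probably only some replicates passing the limit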;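 also: agonist challenge used bursicon conditioned medium at about half maximal strength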
TROY signal inh – inhibitors of TROY-driven NF-kB signaling, primary screen, Q293 LMP1-TROYcd cells, NF-kB luciferase, uHTS | Q293 LMP1-TROYcd NF-kB luciferase reporter, 4 h | inhibition, % at 10 µM | 0.98% of 360,000 active;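 active = compounds whose plate-normalised and pattern-corrected inhibition of the luciferase reporter signal at the single screening dose is 50% or more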
PAX8 reporter – inhibitors of PAX8-driven TPO luciferase reporter, primary screen, RMG-I cells, single concentration; inhibition, % at 12.6 µM; 1.2% of 360,000 active; SteadyGlo, 24 h;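 active = mean replicate inhibition at least 60% with every replicate also reaching 60%; inconclusive = only one of the two criteria is met; inactive = mean below 60% and not all replicates reaching 60%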;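 also: luciferase light reporting Pax8 driven TPO promoter activity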
EWS-Fli block – EWS/Fli-driven NR0B1 reporter inhibitors, primary screen, A673 cells, NR0B1 luciferase, luminescence, MLPCN library. viability-normalised. inhibition, % at 12.6 µM. 0.67% of 350,000 active. AID 651661, 2012;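 active = mean inhibition of at least 50% after viability correction, with every replicate also passing that limit; inconclusive = mean reaches 50% but only one of two replicates passes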;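 also: firefly luciferase signal divided by Alamar Blue viability fluorescence both relative to DMSO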
TWEAK-Fn14 inh – inhibitors of TWEAK-Fn14 signaling, primary screen, luciferase reporter cells, uHTS; 2% of 360,000 active; AID 1159606, 2016; TWEAK-stimulated Fn14 reporter cells, luciferase luminescence, 8 h; inhibition, % at 10 µM; in the data active = inhibition above about 50%
Hits are given with their value; . = inactive; ? = inconclusive; / = no result shown. Rows were chosen to be rich in hits. Some 2.8% of all compounds tested hit in one or more screens of this group.

SMILES | LGR2 antag | TROY signal inh | PAX8 reporter | EWS-Fli block | TWEAK-Fn14 inh
COc1ccc(/C=C2\SC(=S)N(CCCC(=O)Nc3ccccn3)C2=O)cc1OC | . | . | . | / | 52.2
Cc1noc(C)c1NC(=O)Nc1ccc2c(c1)C(=O)N([C@H](C)CO)C[C@@H](C)[C@@H](CN(C)S(=O)(=O)c1ccc(F)cc1)OCCCC[C@H](C)O2 | . | / | . | . | /
CN(C)CC(=O)N[C@@H]1CC[C@@H](CC(=O)NCCN2CCCCC2)O[C@H]1CO | . | / | . | . | /
O=c1cc(CN2CCN(c3ccccc3)CC2)nc2scc(-c3ccccc3)n12 | . | 58 | . | . | .
COc1cccc(C#Cc2cnc3c(c2)C(=O)N([C@H](C)CO)C[C@H](C)[C@@H](CN(C)C(=O)C2CCOCC2)O3)c1 | . | / | . | . | /
CC(=O)N(C)C[C@H]1Oc2cc(-c3cncnc3)ccc2S(=O)(=O)N([C@@H](C)CO)C[C@H]1C | . | / | / | . | /
CCCN1C(=O)c2[nH]nc(-c3cc(Cl)c(C)cc3O)c2C1c1ccc(O)c(OC)c1 (stereo unspecified) | . | . | . | . | .
c1ccc(C2=NNC(=NC3CC3)SC2)cc1 | / | . | / | / | 63.3
Cc1ccc(NC(=O)C2C3C=CC4(O3)C2C(=O)N(CCN2CCOCC2)C4C(=O)NC2CCCCC2)cc1C (stereo unspecified) | . | . | . | . | 88
COc1ccc(NC(=O)N(C)C[C@H]2Oc3ccc(NC(=O)Cc4cn(C)c5ccccc45)cc3C(=O)N([C@H](C)CO)C[C@@H]2C)cc1 | / | / | / | . | /
c1ccc(CSc2nnc(-c3cccnc3)o2)cc1 | / | / | / | / | .
O=C(Nc1ccc2c(c1)OCO2)c1cc(C2CCCCN2C(=O)CCc2ccccc2)on1 (stereo unspecified) | . | . | . | . | .
COc1ccc(NC(=O)Nc2ccc3c(c2)C(=O)N([C@H](C)CO)C[C@@H](C)[C@@H](CN(C)Cc2ccc(C(F)(F)F)cc2)OCCCC[C@H](C)O3)cc1 | . | / | 73 | . | /
COc1ccc2c3c([nH]c2c1)[C@H](CO)N(C(=O)Nc1cccc(F)c1)CC31CCN(S(=O)(=O)c2cccc(C)c2)CC1 | . | / | 106 | . | /
CC(C)CC1NC(=O)c2cccnc2-n2c1nc1cc(F)c(F)cc1c2=O (stereo unspecified) | . | . | . | . | .
COc1ccccc1-c1ccc2n(c1=O)C[C@@H]1[C@@H](CO)[C@H](C(=O)N[C@H](C)c3ccccc3)[C@H]2N1C | . | / | . | . | /
Cc1cc(N2CCN(C)CC2)nc2ccc(NC(=S)N3CCCCCC3)cc12 | . | . | . | . | .
O=C(NCC(c1cccs1)N1CCOCC1)c1cc(F)cc(F)c1 (stereo unspecified) | . | . | . | 53.5 | .
N#C[C@@H]1[C@H](c2ccccc2C2=CCCCC2)[C@@H](CO)N1C(=O)NC1CCCCC1 | . | / | / | . | /
CC(C)(C)OC(=O)NCc1ccc(CNC(=O)c2[nH]cnc2C(=O)NC2CCN(C(=O)OC(C)(C)C)CC2)cc1 | / | . | / | / | 57
COc1ccc(S(=O)(=O)Nc2ccc3c(c2)C(=O)N([C@@H](C)CO)C[C@@H](C)[C@@H](CN(C)C(=O)Nc2ccc(C(F)(F)F)cc2)OCCCC[C@H](C)O3)cc1 | . | / | . | . | /
COc1ccc(-c2coc3c(C(=O)Nc4cc(OC)c(OC)c(OC)c4)cccc23)c(C)c1 | 57.9 | 63.4 | . | . | 92.6
Cc1ccccc1N=Nc1ccc(O)c2ncccc12 | / | . | . | . | .
NC(c1csc(NC(=O)Nc2cccc(Cl)c2)n1)c1ccccc1Cl (stereo unspecified) | . | . | . | . | 63
O=C(O)C(=O)Nc1ncn[nH]1 | . | . | . | . | .
SMILES | LGR2 antag | TROY signal inh | PAX8 reporter | EWS-Fli block | TWEAK-Fn14 inh
Cc1ccc(-c2nc(-c3ccccc3)no2)c(Cl)c1 | 66.7 | 81.3 | . | 83.9 | 100.9
COC(=O)c1ccc(COC(=O)c2ccc(N(C)C)cc2)cc1 | . | . | / | / | .
CC(C)(C)c1ccc(C(=O)Nc2ccc(CC(=O)O)cc2)o1 | . | 55 | / | / | 88
Cc1ccc(-c2ccc3c(c2)O[C@@H](CN(C)C(=O)Nc2ccccc2)[C@@H](C)CN([C@H](C)CO)S3(=O)=O)cc1 | . | / | 68 | . | /
Cc1ccc(S(=O)(=O)Nc2ccc3c(c2)C(=O)N([C@@H](C)CO)C[C@@H](C)[C@@H](CN(C)S(=O)(=O)c2ccc(C)cc2)OCCCC[C@@H](C)O3)cc1 | . | / | 66 | . | /
CCOC(=O)N1CCC(N2C(=O)c3ccccc3C2Nc2ccc3c(C)cc(=O)oc3c2)CC1 (stereo unspecified) | . | . | . | . | .
Cc1ccccc1Cn1nnc(-c2ccc3c(c2)OCO3)n1 | / | . | / | / | 80
COc1ccc(C(=O)Oc2cccc(Nc3ncnc4ccccc34)c2)cc1OC | . | 54 | . | . | 82
Cc1ccc(NC(=O)c2cc(=O)c3ccccc3o2)cc1S(=O)(=O)N1CCCCC1 | . | 56.9 | . | . | .
CC(C)NC(=O)N(C)C[C@H]1Oc2ncc(C#CC3CCCCC3)cc2C(=O)N([C@H](C)CO)C[C@H]1C | . | / | / | . | /
COc1cc(/C=C2\SC(N)=NC2=O)cc(Cl)c1O | . | . | . | . | .
C[C@H]1CCCCO[C@H](CN(C)S(=O)(=O)c2ccccc2)[C@@H](C)CN([C@@H](C)CO)C(=O)c2cc(NC(=O)Nc3ccc(C(F)(F)F)cc3)ccc2O1 | . | / | 68 | . | /
CC(/C=N/NC(=O)c1nnn(-c2nonc2N)c1CN(C)C)=C\c1ccco1 | . | . | . | . | .
COC(=O)C(=Cc1ccccc1[N+](=O)[O-])C(=O)OC | . | . | . | . | 68.6
Cc1nc(C)c(C(=O)O)s1 | . | . | . | . | 94.6
Cc1ccnc(Nc2nc(-c3ccc(Cl)cc3)cs2)c1 | . | . | . | . | .
O=C(N[C@H]1CC[C@H](CC(=O)N2CCc3ccccc3C2)O[C@H]1CO)C1CCC1 | . | / | . | . | /
O=[N+]([O-])c1ccc2nc(SCc3cn4ccccc4n3)[nH]c2c1 | . | . | 102 | . | .
Cc1sc(NC(=O)c2cccc([N+](=O)[O-])c2)c(C(N)=O)c1-c1ccc(C(C)(C)C)cc1 | / | 69 | . | / | 64
O=C(O)c1ccc2nc(-c3ccccc3)sc2c1 | 63 | . | 74 | . | 79
Cc1ccc2nc(-c3ccc(O)c(O)c3)cn2c1 | ? | . | . | . | 68.5
COc1cc(O)c(C(=O)/C=C/c2ccccc2)c(OC)c1 | . | . | / | . | 74
CN(Cc1ccccc1)C(=O)c1[nH]cnc1C(=O)NCCCCCNC(=O)OC(C)(C)C | . | . | . | . | .
c1csc(-c2nc(CN3CCSCC3)cs2)c1 | ? | . | . | . | 60

Screening results (PubChem BioAssay)
